Rows were chosen to be rich in hits. Some 2.8% of all compounds tested hit in one or more screens of this group.
L929 necroptosis: blocks zVAD induced death of L929 cells | L929 zVAD necroptosis rescue, ATP luminescence, 24 h; with zVAD 60 µM | viability rescue, % at 10 µM | actives 0.38% (n = 220,000);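 active means activation, scaled between plate controls, above about 75%, limit read from the data; inactive means activation under that limit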;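 further: 0% = zVAD with DMSO and 100% = DMSO alone without zVAD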
Calpain2 inh: blocks pig calpain II enzyme activity; purified calpain II, fluorogenic peptide substrate, 30 min; inhibition, % at 16 µM; actives 0.37% (n = 220,000); AID 1236;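 active means inhibition above about 50%, limit read from the data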
Mcl1 Noxa PPI: disrupts binding of human Mcl-1 to Noxa peptide. Q07820. TR-FRET Mcl-1/Noxa peptide binding, 2 h. inhibition, % at 21.7 µM. actives 1.5% (n = 220,000). AID 1022;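 active means compounds that cut the protein-peptide binding signal by more than 50% relative to plate controls in a single-dose test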;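 further: His-tagged Mcl-1 with rhodamine Noxa BH3 peptide and terbium anti-His antibody; 0% = Mcl-1 plus Noxa peptide wells and 100% = peptide-only wells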
Target sequence (Q07820 whole entry, looked up): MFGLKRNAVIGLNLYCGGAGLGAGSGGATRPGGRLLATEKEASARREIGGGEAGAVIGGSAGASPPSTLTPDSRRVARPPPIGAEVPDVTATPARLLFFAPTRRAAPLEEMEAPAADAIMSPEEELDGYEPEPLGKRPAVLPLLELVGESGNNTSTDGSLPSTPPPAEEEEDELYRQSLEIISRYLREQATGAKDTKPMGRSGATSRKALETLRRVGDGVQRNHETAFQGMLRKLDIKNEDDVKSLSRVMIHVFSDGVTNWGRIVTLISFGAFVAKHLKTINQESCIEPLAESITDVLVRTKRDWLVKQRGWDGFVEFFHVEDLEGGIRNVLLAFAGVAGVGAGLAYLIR
Bim-Mcl-1: disrupts Bim peptide binding to human Mcl-1. Q07820. actives 0.1% (n = 190,000). Bead-based flow cytometry, Bim peptide-Mcl-1 binding. inhibition, % at 10 µM; in the data active means inhibition above about 40%;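 further: 0% = no compound tracer wells and 100% = peptide blocker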
TNF death inh: blocks TNF-alpha induced death of Jurkat FADD-/- cells; Jurkat FADD-/- TNF necroptosis rescue, ATP luminescence, 24 h; 0 = TNF only, 100 = no-TNF cells; activation (protection from cell death), % at 10 µM; actives 0.068% (n = 220,000);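 active means activation, meaning protection from cell death, of at least 50% relative to plate controls; inactive means activation below 50%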;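 further: necroptosis triggered by 40 ng/mL TNF-alpha added together with compound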
Mcl1 Bid PPI: disrupts binding of human Mcl-1 to Bid peptide | Q07820 | TR-FRET Mcl-1/Bid-Dy647 peptide binding, 1536-well | inhibition, % at 21.7 µM | actives 0.97% (n = 220,000) | AID 1021;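 active means compounds that cut the binding signal by more than half at the single screening dose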;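 further: His-tagged Mcl-1 with europium anti-His antibody binding Bid BH3 peptide; 0% = Mcl-1 plus peptide wells and 100% = peptide-only wells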
* = called active by the depositor.

For Cc1cc(OCc2nnc(SC(C)C(=O)O)n2Cc2ccccc2)ccc1Cl (centres undefined) the results were L929 necroptosis 13, Calpain2 inh -58, Mcl1 Noxa PPI 22, Bim-Mcl-1 0, TNF death inh 0 and Mcl1 Bid PPI 9.
Screening Cc1ccc(NC(=O)c2ccc(Cl)cc2Cl)cc1O returned L929 necroptosis -1, Calpain2 inh -8, Mcl1 Noxa PPI -17, TNF death inh -4 and Mcl1 Bid PPI -12.
`O=C(Nc1nc2ccccc2[nH]1)c1ccc(Cl)c([N+](=O)[O-])c1` gave L929 necroptosis 66, Calpain2 inh 4, Mcl1 Noxa PPI 82*, Bim-Mcl-1 0, TNF death inh 0 and Mcl1 Bid PPI 9.
`N#C/C(=C(/O)COC(=O)c1ccc(Cl)c(S(=O)(=O)N2CCOCC2)c1)c1nc2ccccc2[nH]1` gave L929 necroptosis 16, Calpain2 inh -86, Mcl1 Noxa PPI 52*, Bim-Mcl-1 -1, TNF death inh 4 and Mcl1 Bid PPI -1.
COc1cc(OC)cc(C(=O)Nc2ccc3c(c2)COC3=O)c1 was read as L929 necroptosis 0, Calpain2 inh 60*, Mcl1 Noxa PPI 8, Bim-Mcl-1 -2, TNF death inh -1 and Mcl1 Bid PPI 1.
For Cc1ccc(NC(=O)COC(=O)c2ccc(OCc3c(C)noc3C)cc2)cc1S(=O)(=O)N1CCOCC1 the results were L929 necroptosis 1, Calpain2 inh -8, Mcl1 Noxa PPI -10, Bim-Mcl-1 -2, TNF death inh -2 and Mcl1 Bid PPI 0.
C=CCn1c(SCC(=O)Nc2ccc(-c3nc4ccc(C)cc4s3)cc2)nnc1-c1ccccc1 was read as L929 necroptosis 1, Calpain2 inh -482, Mcl1 Noxa PPI 70*, Bim-Mcl-1 -1, TNF death inh 0 and Mcl1 Bid PPI 66*.
`CC1(c2ccc(Cl)cc2)NC(=O)N(CC(=O)NC(=O)NCc2ccco2)C1=O` (centres undefined) gave L929 necroptosis 0, Calpain2 inh -24, Mcl1 Noxa PPI 11, Bim-Mcl-1 -1, TNF death inh -1 and Mcl1 Bid PPI -12.
Screening CSc1nc2cc(Oc3cccc(Cl)c3Cl)c(Cl)cc2[nH]1 returned Calpain2 inh 61*, Mcl1 Noxa PPI 5, Bim-Mcl-1 -3 and Mcl1 Bid PPI 5.
`CCOc1ccccc1Nc1ccnc2cc(Cl)ccc12` gave L929 necroptosis -1, Calpain2 inh 3, Mcl1 Noxa PPI -1, Bim-Mcl-1 -3, TNF death inh 5 and Mcl1 Bid PPI -34.
`CCn1cc(/C=N\NC(=O)c2ccccc2Cl)cn1` gave L929 necroptosis 0, Calpain2 inh 3, Mcl1 Noxa PPI -4, Bim-Mcl-1 -28, TNF death inh 1 and Mcl1 Bid PPI -15.
`COc1cccc(C(=O)NC2CC3CCCC(C2)N3CC(=O)Nc2ccccc2)c1` (centres undefined) gave L929 necroptosis 1, Calpain2 inh 36, Mcl1 Noxa PPI 66*, Bim-Mcl-1 1, TNF death inh 1 and Mcl1 Bid PPI 54*.
For COc1cccc(Nc2nnc(SCC(=O)Nc3sccc3C(N)=O)s2)c1 the results were L929 necroptosis 58, Calpain2 inh -23, Mcl1 Noxa PPI 60*, Bim-Mcl-1 0, TNF death inh -3 and Mcl1 Bid PPI 4.
`CCOc1ccc(-n2c(=O)c3c4c(sc3n(CC(=O)NCCCOC)c2=O)CCCCC4)cc1` gave L929 necroptosis 2, Calpain2 inh -24, Mcl1 Noxa PPI 4, Bim-Mcl-1 0, TNF death inh 0 and Mcl1 Bid PPI -6.
Screening CN(C)c1ccc(C(CNC(=O)c2ccccc2F)c2c[nH]c3ccccc23)cc1 (centres undefined) returned L929 necroptosis 1, Calpain2 inh -1, Mcl1 Noxa PPI 66*, Bim-Mcl-1 27, TNF death inh 4 and Mcl1 Bid PPI -2.
COC(=O)c1cc2c(=O)n3ccccc3nc2n(Cc2cccnc2)c1=N was read as L929 necroptosis 0 and TNF death inh -1.
For O=S(=O)(NCC1CCCO1)c1ccc(S(=O)(=O)N(Cc2ccc(F)cc2)Cc2ccccn2)cc1 (centres undefined) the results were L929 necroptosis 1, Calpain2 inh -8, Mcl1 Noxa PPI 5, Bim-Mcl-1 -2, TNF death inh 2 and Mcl1 Bid PPI -12.
Cc1ccc(CN2C(=O)N/C(=C/c3ccc(-c4ccc(C(=O)O)cc4)o3)C2=O)cc1 was read as L929 necroptosis 0, Calpain2 inh 27, Mcl1 Noxa PPI 66*, TNF death inh 2 and Mcl1 Bid PPI -58.
`O=c1c2c(-c3cccs3)csc2ncn1-n1cccc1` gave L929 necroptosis 0, Calpain2 inh 81*, Mcl1 Noxa PPI -8, Bim-Mcl-1 -4, TNF death inh -3 and Mcl1 Bid PPI 4.
Screening CC(C)CN(C(=O)COC(=O)c1cc2c(s1)CCC2)C1CCS(=O)(=O)C1 (centres undefined) returned L929 necroptosis 0, Calpain2 inh -81, Mcl1 Noxa PPI 55*, Bim-Mcl-1 1, TNF death inh -1 and Mcl1 Bid PPI -29.
Screening Clc1ccc(-c2nnnn2-c2ccc(Cl)cc2)cc1 returned L929 necroptosis 0, Calpain2 inh 8, Mcl1 Noxa PPI -9, TNF death inh 3 and Mcl1 Bid PPI -5.
For O=C(c1ccc(-c2ccccc2)cc1)N1CCC(C(=O)N2CCCC2)CC1 the results were L929 necroptosis -1, Calpain2 inh -37, Mcl1 Noxa PPI -1, Bim-Mcl-1 0, TNF death inh -5 and Mcl1 Bid PPI -9.
Cc1ccc(C(C)C)c(OCCNC(=S)Nc2cccc3ccccc23)c1 was read as L929 necroptosis 0, Calpain2 inh 51*, Mcl1 Noxa PPI 15, Bim-Mcl-1 -3, TNF death inh -7 and Mcl1 Bid PPI -21.
Screening Cc1oc(-c2ccccc2)cc1C(=O)Nc1cccc(/C=C\C(=O)O)c1 returned L929 necroptosis 1, Calpain2 inh -35, Mcl1 Noxa PPI 18, Bim-Mcl-1 0, TNF death inh 1 and Mcl1 Bid PPI -19.
Screening Nc1ccc(Cc2ccc(N)c(O)c2)cc1O returned L929 necroptosis 2, Calpain2 inh -87, Mcl1 Noxa PPI 87*, Bim-Mcl-1 2, TNF death inh -14 and Mcl1 Bid PPI 27.
Screening COC(=O)c1ccc(CSc2nc(-c3ccccc3)cs2)o1 returned L929 necroptosis 1, Calpain2 inh 14, Mcl1 Noxa PPI 80*, Bim-Mcl-1 -2, TNF death inh 12 and Mcl1 Bid PPI -4.
O=C(Nc1ccccc1C(=O)O)c1ccc(NC(=O)c2ccc(Br)o2)cc1 was read as L929 necroptosis -1, Calpain2 inh -13, Mcl1 Noxa PPI -11, Bim-Mcl-1 -5, TNF death inh -1 and Mcl1 Bid PPI -21.
